Reference: PubChem BioAssay AID1224858 (National Center for Advancing Translational Sciences (NCATS), 2016)
Records with an inconclusive call do not appear. Entries that show only a call come without a potency. Activity calls are given as the source filed them. The call rests on the fitted dose curve; in most records, active means well fitted inhibition curve with a large enough effect; inconclusive means small, poorly fitted or top-dose-only effect; inactive means no such curve, though single readings can be large or run the other way.

Assay: Confirmation assay for measurement of the activity of small molecule inhibitors on Zika virus induced Caspase-3 activity in human astrocytes
Details: ZIKV-induced caspase-3/7 luminescence, 6 h; series mostly up to 46.1 µM
Procedure, shortened: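 Human astrocytes were pretreated 1 h with compound, then infected with ZIKV (2 FFU/cell) for 6 h at 37 C. Caspase-3/7 activity by Caspase-Glo luminescence; percent inhibition versus uninfected and infected wells.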

With `CC(O)=C(C#N)C(=O)Nc1ccc(C(F)(F)F)cc1` as the compound, how does the Potency read?
Its Potency is 1.09 µM (active).

Which Potency does the source give for `Cc1ccc2c(n1)Oc1ccc(C(C)C(=O)OCC(=O)N(C)C)cc1C2` (stereo unspecified) here?
The Potency was 19.5 µM (active).

For `CCCC(=O)OC[C@@H](OC(=O)CCC)[C@@H](OC(=O)CCC)[C@H](Cn1c2nc(=O)[nH]c(=O)c-2nc2cc(C)c(C)cc21)OC(=O)CCC`, which Potency is on record?
Its Potency is “inactive”.

With `CCCCCCCC/C=C/C(=O)O` as the compound, how does the Potency read?
Its Potency is “inactive”.

For `N[C@H](CSC(c1ccccc1)(c1ccccc1)c1ccccc1)C(=O)O`, which Potency is on record?
Its Potency is “inactive”.

For `CC(C)(C)OC(=O)CN(Cc1ccc(Cl)cc1)Cc1ccc([N+](=O)[O-])s1`, which Potency is on record?
Its Potency is “inactive”.

With `CNC1[C@H](O)C(O[C@@H]2C(O)C(O[C@H]3O[C@H]([C@@H](C)NC)CC[C@H]3N)[C@@H](N)C[C@H]2N)OC[C@]1(C)O` (stereo partly specified) as the compound, how does the Potency read?
Its Potency is “inactive”.

For `CN1CC(=O)N2C(Cc3c([nH]c4ccccc34)[C@H]2c2ccc3c(c2)OCO3)C1=O` (stereo partly specified), which Potency is on record?
The Potency was “inactive”.

With `O=S(=O)(O)c1ccc2nc(-c3ccccc3)[nH]c2c1` as the compound, how does the Potency read?
The Potency was 1.95 µM (active).

Which Potency does the source give for `Cc1cccc(C#Cc2ccccc2)n1` here?
Its Potency is 6.15 µM (active).

With `CN(C)c1ccc2cc(C(=O)N[C@@H](CCCN=C(N)CCl)C(=O)NCc3ccccc3)ccc2c1` as the compound, how does the Potency read?
Its Potency is “inactive”.

With `O=C(/C=C/c1ccc(O)cc1)c1ccc(O)cc1O` as the compound, how does the Potency read?
The Potency was 2.75 µM (active).

Which Potency does the source give for `COc1ccnc2c1CCCCC2S(=O)c1nc2ccccc2[nH]1` (stereo unspecified) here?
The Potency was “inactive”.

For `C/C(=N\O)c1ccc(OCC(=O)N2CCCCC2)cc1`, which Potency is on record?
Its Potency is 9.75 µM (active).

For `NC1CCC(Nc2nc(Nc3ccc(C(=O)N4CCCCC4)cc3)c3ncn(-c4cccc(F)c4)c3n2)CC1` (stereo unspecified), which Potency is on record?
The Potency was “inactive”.

For `Cc1ccc(O)c(N=Nc2ccccc2)n1`, which Potency is on record?
Its Potency is 1.73 µM (active).

Which Potency does the source give for `CC(=NNC(=S)N1CCC1)c1ccccn1` here?
Its Potency is “inactive”.

With `CC(C(=O)O)c1ccc(C(=O)c2ccccc2)s1` (stereo unspecified) as the compound, how does the Potency read?
The Potency was 6.15 µM (active).

For `O=S(=O)(O)CCSSCCS(=O)(=O)O`, which Potency is on record?
Its Potency is “inactive”.

With `COc1cccc(-c2ccc(NC(=O)C3=C(C(=O)O)CCC3)c(F)c2)c1` as the compound, how does the Potency read?
Its Potency is 2.45 µM (active).

With `CS(=O)(=O)c1ccc(-c2cn3ccccc3n2)cc1` as the compound, how does the Potency read?
The Potency was 7.74 µM (active).

With `O=C(O)c1cccc(-c2noc(-c3ccccc3F)n2)c1` as the compound, how does the Potency read?
The Potency was 3.88 µM (active).

Which Potency does the source give for `CCCCCNC(=O)N1CCC(CN(Cc2ccc(Cl)cc2)Cc2ccc([N+](=O)[O-])s2)C1` (stereo unspecified) here?
Its Potency is “inactive”.

For `O=C(Nc1cc2cc[nH]c2cn1)c1ccccc1`, which Potency is on record?
Its Potency is 4.35 µM (active).

Which Potency does the source give for `CC[C@]1(O)C[C@H]2CN(CCc3c([nH]c4ccccc34)[C@@](C(=O)OC)(c3cc4c(cc3OC)N(C=O)[C@H]3[C@@](O)(C(=O)OC)[C@H](OC(C)=O)[C@]5(CC)C=CCN6CC[C@]43[C@@H]65)C2)C1` here?
Its Potency is “inactive”.

For `CC(=C(CCOC(=O)C(C)C)SSC(CCOC(=O)C(C)C)=C(C)N(C=O)Cc1cnc(C)nc1N)N(C=O)Cc1cnc(C)nc1N`, which Potency is on record?
Its Potency is “inactive”.

With `Nc1cc(C(F)(F)F)ccc1S` as the compound, how does the Potency read?
The Potency was “inactive”.

Which Potency does the source give for `O=C1C(Cl)=C(NCCN2CCOCC2)C(=O)c2ncccc21` here?
The Potency was 6.15 µM (active).

For `COc1ccc(CC2=NN3C([C@@H](CCc4ccccc4)[C@@H](C)O)=NC(C)C3C(=O)N2)cc1OC` (stereo partly specified), which Potency is on record?
The Potency was “inactive”.

For `CCCCCCCCCCCC(=O)[O][Sn]([CH2]CCC)([CH2]CCC)[O]C(=O)CCCCCCCCCCC`, which Potency is on record?
The Potency was “inactive”.

With `CN1CC(=O)N/C1=N/C(=O)Nc1cccc(Cl)c1` as the compound, how does the Potency read?
The Potency was 10.9 µM (active).

With `C[C@@H](N)c1ccc(C(=O)Nc2ccnc3[nH]ccc23)cc1` as the compound, how does the Potency read?
The Potency was “inactive”.

For `O=C(Nc1ccc(OC(F)(F)F)cc1)c1sccc1NCc1ccnc2ccccc12`, which Potency is on record?
Its Potency is 7.74 µM (active).

Which Potency does the source give for `O=C(/C=C/c1ccccc1)NCCO` here?
The Potency was “inactive”.

With `c1ccc(CCNc2nc(-c3ccccc3)cs2)cc1` as the compound, how does the Potency read?
The Potency was 10.9 µM (active).

For `O=c1cc(-c2ccccc2)oc2cc(O)c(O)c(O)c12`, which Potency is on record?
The Potency was “inactive”.
